Assay outcomes from PubChem.
Shown are actives, neighbours in structure and some others; about 4.2% of the full set was active somewhere.
hgDAF-12 ag: H. glycines DAF-12 receptor agonists, primary screen, cell-based, luminescence, HEK293, GAL4 fusion, UAS-luciferase. Nuclear hormone receptor DAF-12 (Heterodera glycines), GAL4 fusion. HEK293 GAL4-hgDAF12 UAS-luciferase reporter, agonist luminescence; normalized to butyrate control. activation, % at 6.8 µM. 370,000 compounds, 1.8% hits. AID 687014, 2013;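 active = activation above a cutoff set at the mean of all screened compounds plus 3 SD, cut at about 10% in these data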
SMARCA2 act: SMARCA2 (BRM) function activators, primary screen, cell-based, luminescence, high throughput; MG213 cells, MMTV-luciferase reporter, dexamethasone, overnight; activation, % at 9.1 µM; 370,000 compounds, 1% hits; in the data active = activation above about 7.8%
DAX1 StAR inh: DAX1 (NR0B1) inhibitors on StAR promoter, primary screen, cell-based, luminescence, SF-1 (NR5A1), full-length DAX-1 | AID 652010, 2013 | HEK293T StAR-luciferase reporter, SF-1/DAX-1 repression relief | 370,000 compounds, 1.1% hits | inhibition, % at 6.8 µM;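 active = inhibition above the mean over all tested compounds plus 3 SD, cut at about 3.6% in these data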;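 also: higher inhibition means more luminescence from relief of DAX-1 repression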
ssDAF-12 act: S. stercoralis DAF-12 nuclear receptor activators, primary screen, cell-based, luminescence, HEK293, GRIP1 co-expression, lit1-tk-luc. Nuclear hormone receptor DAF-12 (Strongyloides stercoralis). HEK293 ssDAF-12/GRIP1 lit1-tk-luc reporter; % of 3 µM dafachronic acid response. activation, % at 6.8 µM. 370,000 compounds, 1% hits. AID 652126, 2013;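 active = activation above the mean over all tested compounds plus 3 SD, cut at about 0.9% in these data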
hcDAF-12 act: H. contortus DAF-12 nuclear receptor activators, primary screen, cell-based, luminescence, HEK293, lit1-tk-luc reporter. HEK293 hcDAF-12 lit1-tk-luc reporter; 0% DMSO, 100% Δ7-dafachronic acid. activation, % at 6.8 µM. 370,000 compounds, 1.4% hits. AID 652067, 2013;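 active = activation above the mean of all tested compounds plus 3 SD, cut at about 5.5% in these data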
DAX1 conf: DAX1 (NR0B1) inhibitors relieving SF-1 repression, confirmation, cell-based, luminescence, HEK293T, full-length DAX-1, SF-1 activated StAR promoter; shares compounds with DAX1 StAR inh; HEK293T StAR-promoter luciferase reporter, SF-1/DAX-1 repression; inhibition, % at 6.8 µM; 2,400 compounds, 87% hits; AID 652134, 2013;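 active = inhibition above the average of every tested compound plus 3 SD, cut at about 3.8% in these data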
Target sequence (P51843 whole entry, looked up): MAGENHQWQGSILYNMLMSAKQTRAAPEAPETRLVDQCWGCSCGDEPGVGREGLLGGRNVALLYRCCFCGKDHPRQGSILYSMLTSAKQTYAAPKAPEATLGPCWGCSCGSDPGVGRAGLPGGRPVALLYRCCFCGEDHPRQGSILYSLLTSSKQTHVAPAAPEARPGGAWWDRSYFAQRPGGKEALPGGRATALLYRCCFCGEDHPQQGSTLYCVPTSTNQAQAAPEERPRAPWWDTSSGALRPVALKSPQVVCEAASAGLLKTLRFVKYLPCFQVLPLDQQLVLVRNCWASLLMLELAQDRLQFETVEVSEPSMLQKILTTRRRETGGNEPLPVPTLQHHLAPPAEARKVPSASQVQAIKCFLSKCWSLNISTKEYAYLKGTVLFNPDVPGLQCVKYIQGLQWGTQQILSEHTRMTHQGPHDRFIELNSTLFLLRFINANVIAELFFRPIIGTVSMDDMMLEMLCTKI
SF1 mutant ctr: StAR reporter signal changes without DAX1, counter-screen for DAX1 inhibitor project, cell-based, luminescence, AF-2 mutant SF-1, transactivation | shares compounds with DAX1 StAR inh | HEK293 StAR-luciferase, SF-1 AF2 mutant | inhibition, % at 6.8 µM | 2,400 compounds, 78% hits;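 active = inhibition above the mean of all tested compounds plus 3 SD, cut at about 3% in these data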
Large screens that a line does not name were inactive (follow-up assays come after a bar, where shown).

CC1CCC2(CCC(=O)N2CCCOC(=O)Nc2cccc(C(F)(F)F)c2)CC1 (stereo unspecified)	none
O=C(NC(=O)c1ccccc1)Nc1ccc(Cl)cn1	DAX1 StAR inh 7.9 | DAX1 conf 14 | SF1 mutant ctr 7.3
O=C1NC[C@H](Cc2ccccc2)N(CC2CCN(CCCC3CCCC3)CC2)C1=O	DAX1 StAR inh 5.5 | DAX1 conf inactive | SF1 mutant ctr inactive
C/C=C/c1ccc2c(c1)O[C@@H](CN(C)C(=O)c1ccc(F)cc1)[C@@H](C)CN([C@H](C)CO)S2(=O)=O	DAX1 StAR inh 4.8 | DAX1 conf inactive | SF1 mutant ctr 4.4
COc1ccc(C(=O)NCC(=O)OCC(=O)NCCC2=CCCCC2)cc1	none
Cc1ccc(C2=NNC(c3cccc(F)c3)S2)cc1 (stereo unspecified)	hgDAF-12 ag 17, DAX1 StAR inh 9.5, ssDAF-12 act 1.6, hcDAF-12 act 14 | DAX1 conf 11 | SF1 mutant ctr 5.2
CCN(CC)C(=O)CC[C@@H]1CC[C@]2(CCCN(Cc3ccccc3)C2)O1	none
COC(=O)[C@]12C[C@H](CC(=O)NCc3cccc4ccccc34)C(=O)N(CCC3=CCCCC3)C1=C[C@H](COCc1ccccc1)O[C@@H]2C	none
NC(=O)C1CCN(C(=O)c2cc3c(s2)CCCC3)CC1	DAX1 StAR inh 5.7 | DAX1 conf 4.9 | SF1 mutant ctr inactive
OC[C@@H]1CC[C@@H](Cc2ccc(-c3ccccc3)cc2)O1	DAX1 StAR inh 5.6 | DAX1 conf 6.7 | SF1 mutant ctr 4.8
COC(=O)Nc1nc2ccc(C(=O)c3cccs3)cc2[nH]1	DAX1 StAR inh 8.7 | DAX1 conf 49 | SF1 mutant ctr inactive
COc1ccccc1NC(=O)c1ccc(COc2ccc3c(c2)CCC3)cc1	none
CCn1c(COc2ccccc2C)nnc1SCC(=O)NC1CCCC1	none
O=S1(=O)c2ccc(Br)cc2OC[C@H](Cc2ccccc2)N1Cc1cn(CCC2OCCO2)nn1	none
O=C(Nc1ccc(N2CCCC2)cc1)c1ccccc1F	hgDAF-12 ag 13, DAX1 StAR inh 4.5 | DAX1 conf 7.1 | SF1 mutant ctr 3.5
Cc1cc(C(=O)N/N=C/c2ccccc2)c(C)o1	none
COc1cccc(NC(=O)[C@H](NC(=O)[C@@H]2Cc3ccccc3CN2)c2ccccc2)c1	DAX1 StAR inh 4.9 | DAX1 conf 4.1 | SF1 mutant ctr inactive
Cc1ccc(C)c(C(=O)CN2C(=O)NC3(CCC(C)CC3)C2=O)c1 (stereo unspecified)	none
COC(=O)[C@]12C[C@H](CC(=O)NCC3CCCCC3)C(=O)N(Cc3ccc(Cl)cc3Cl)C1=C[C@H](C1CCCC1)O[C@@H]2C	none
COc1ccc(OC)c(CCNC(=O)CSc2ccsc2[N+](=O)[O-])c1	none
O=C(Nc1nccs1)c1csc([C@H]2C[C@H](O)[C@@H](CO)O2)n1	DAX1 StAR inh 4.9 | DAX1 conf 5.9 | SF1 mutant ctr 3.0
Cc1ccc2nc(-c3cccc(Cl)c3)c(Cc3cccc(F)c3)n2c1	DAX1 StAR inh 4.8 | DAX1 conf inactive | SF1 mutant ctr inactive
CCOc1ccc(NC(=O)c2ccc3c(c2)N(C)CCS3)cc1	DAX1 StAR inh 5.0 | DAX1 conf 5.0 | SF1 mutant ctr inactive
CCc1noc(C)c1C(=O)NCCc1ccccc1	DAX1 StAR inh 5.3 | DAX1 conf 6.1 | SF1 mutant ctr 4.8
O=C(CSc1nc2ccccc2[nH]1)Nc1ccc(F)c(F)c1	none
O=C(OCC(=O)c1c[nH]c2ccccc12)c1cncc(Br)c1	none
CC(C)N(C(=O)[C@H]1C[C@H](CC(=O)NCCN2CCOCC2)C(=O)N2CCc3c([nH]c4ccc(Cl)cc34)[C@]12C)C(C)C	DAX1 StAR inh 5.5 | DAX1 conf inactive | SF1 mutant ctr inactive
CN(Cc1cn(Cc2ccccc2)nn1)C1CN(Cc2cn(Cc3ccccc3)nn2)S(=O)(=O)C1 (stereo unspecified)	none
CCN(CC)S(=O)(=O)c1ccc(C(=O)NCC2(N3CCOCC3)CCCCC2)cc1	DAX1 StAR inh 4.6 | DAX1 conf inactive | SF1 mutant ctr inactive
COc1ccc(C(=O)NCCC2=CCCCC2)cc1	DAX1 StAR inh 5.5, ssDAF-12 act 1.2, hcDAF-12 act 5.6 | DAX1 conf 10 | SF1 mutant ctr inactive
COc1ccc(N2CCN(C(=O)c3cc4c(s3)CCCCC4)CC2)cc1	DAX1 StAR inh 4.5 | DAX1 conf inactive | SF1 mutant ctr inactive
CCOC(=O)N1CCN(C(=O)C[C@H]2C[C@@]3(C(=O)OC)C(=C[C@H](C(C)(C)C)O[C@@H]3C)N(Cc3cccc4ccccc34)C2=O)CC1	none
CCOC(=O)c1csc(NC(=O)c2cccs2)n1	DAX1 StAR inh 8.7 | DAX1 conf 10 | SF1 mutant ctr 6.7
CCCN1CCN(CCCNC(=O)c2ccc3c(c2)NC(=O)c2ccccc2S3)CC1	DAX1 StAR inh 6.1 | DAX1 conf 4.4 | SF1 mutant ctr inactive
C=Cn1cc(CNC[C@H]2O[C@@H](n3cnc4c(=O)[nH]c(N)nc43)[C@H](O)[C@@H]2O)c(C)n1	none
O=C(NC1=NC2(C=C3CCCCC3n3c(=O)n(-c4ccccc4)c(=O)n32)CN1CC1CC1)c1ccccc1 (stereo unspecified)	none
O=C(Nc1cccc2ccccc12)/C(Cl)=C/c1ccccc1	none
O=C(c1cc([N+](=O)[O-])cc([N+](=O)[O-])c1)N(c1ccccn1)c1ccccn1	none
Cc1ccnc(NC(=O)c2ccc(S(=O)(=O)N3CCCCCC3)cc2)c1	DAX1 StAR inh 9.2 | DAX1 conf 10 | SF1 mutant ctr 5.1
Cc1ccc(C(=O)NCC(=O)Nc2cc(C)ccn2)cc1	DAX1 StAR inh 4.8 | DAX1 conf 6.8 | SF1 mutant ctr 4.5
COc1ccc(C)c2sc(N(CCCN(C)C)C(=O)c3ccc(S(=O)(=O)N4CCc5ccccc5C4)cc3)nc12	DAX1 StAR inh 5.2 | DAX1 conf inactive | SF1 mutant ctr inactive
COc1ccc(CN2C(=O)c3ccccc3C2c2nnnn2C(C)C)cc1 (stereo unspecified)	none
Cc1ccc(CSc2ncn(-c3ccccc3)n2)cc1	none
Cc1cc(NC(=O)CSc2nc3sc4c(c3c(=O)n2C)CCCC4)no1	none
Clc1cccc(-c2cc3nc4c(c(NCc5ccco5)n3n2)CCCC4)c1	DAX1 StAR inh 4.5 | DAX1 conf 12 | SF1 mutant ctr 4.8
